This is a sample that favours compounds with a hit; in the whole collection about 2.6% have one here.
EWS-Fli inh – EWS/Fli transcriptional activity inhibition. AID 651661. actives 0.67% (n = 350,000). A673 NR0B1-luciferase reporter, viability-normalised. inhibition, % at 12.6 µM;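 active = mean inhibition of at least 50% after viability correction, with every replicate also passing that limit; inconclusive = mean reaches 50% but only one of two replicates passes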;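 also: firefly luciferase signal divided by Alamar Blue viability fluorescence both relative to DMSO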
LGR2 inh – blocks bursicon-induced cAMP signaling via Drosophila LGR2; HEK293 LGR2, CRE-luciferase, bursicon-stimulated, 4 h; inhibition, % at 9.99 µM; actives 0.35% (n = 380,000);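 active = drop in luminescence signal, shown as inhibition above about 50% in the replicate tests, limit read from the data, passing the limit was not always enough; inconclusive = probably only some replicates passing the limit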;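 also: agonist challenge used bursicon conditioned medium at about half maximal strength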
LMP1 NFkB inh – Epstein-Barr LMP1 NF-kappaB reporter inhibition; LMP1-induced NF-kappaB luciferase reporter cells, luminescence; inhibition, % at 12.5 µM; actives 0.69% (n = 350,000); AID 504558; in the data active = inhibition above about 41%; inconclusive = no clear call, values can overlap the other calls;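 also: 0% = neutral control wells and 100% = reference inhibitor control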
TWEAK Fn14 block – blocks TWEAK-Fn14 interaction in a reporter cell assay; TWEAK-stimulated Fn14 reporter cells, luciferase luminescence, 8 h; inhibition, % at 10 µM; actives 2% (n = 360,000); in the data active = inhibition above about 50%
TROY signal inh – TROY signaling inhibition; Q293 LMP1-TROYcd NF-kB luciferase reporter, 4 h; inhibition, % at 10 µM; actives 0.98% (n = 360,000);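 active = compounds whose plate-normalised and pattern-corrected inhibition of the luciferase reporter signal at the single screening dose is 50% or more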
* marks the source's active call; other numbers are inactive results; u = inconclusive; x = no result given; ! = a repeat was not active.

SMILES	EWS-Fli inh	LGR2 inh	LMP1 NFkB inh	TWEAK Fn14 block	TROY signal inh
O=C(OCc1cc2ccccc2[nH]c1=O)c1ccccn1	x	x	-7	7	-9
CN1CCN(Cc2nc3ccccc3c(=O)n2Cc2nc(-c3ccc4ccccc4c3)cs2)CC1	40	90*	6	-121	41
O=C(O[C@@H]1OC2COC(=O)c3cc(O)c(O)c(O)c3-c3c(cc(O)c(O)c3O)C(=O)O[C@@H]([C@H]1O)[C@@H]2O)c1cc(O)c(O)c(O)c1	x	x	-9	75*	-20
COc1ccccc1NC(=O)N1CCCCN2[C@H](C1)[C@@H](c1ccc(C#CC3CC3)cc1)[C@@H]2CO	-6	x	x	x	x
Cc1cc(C)n(S(=O)(=O)c2ccc(F)cc2)n1	-4	5	-2	73*	-2
CCCC(=O)Nc1ccc2c(c1)C(=O)N(C)C[C@@H](OC)[C@@H](C)CN(CCC)[C@H](C)CO2	-3	8	x	x	x
C[C@@H]1CCCCO[C@@H](CN(C)Cc2ccc(C(F)(F)F)cc2)[C@H](C)CN([C@H](C)CO)C(=O)c2cc(NC(=O)CCCN(C)C)ccc2O1	12	5	x	x	x
N#Cc1c(Nc2ccccc2)sc(C(=O)c2ccc(F)cc2)c1N	x	-12	43*	10	10
S=C(NN=C1C2CC3CC(C2)CC1C3)Nc1ccccc1	x	x	65*	94*	75*
COc1cccc(C2Nc3ccc4ccccc4c3C3=C2C(=O)CC(C)(C)C3)c1OCC(=O)O (stereo not drawn)	11	7	55*	15	-4
CNC[C@@H]1Oc2ncc(-c3ccc(OC)cc3)cc2C(=O)N([C@@H](C)CO)C[C@@H]1C	3	-17	x	x	x
Cc1ccc(N=Cc2ccc[nH]2)c(O)c1	x	x	-24	42	76*
O=C(/C=C/c1ccc(N2CCC(c3ccccc3)=N2)cc1)c1ccccc1	-32	-11	x	x	x
CC(=O)N1CC(=O)N2[C@H](CO)[C@H](c3ccc(-c4ccc(C#N)cc4)cc3)[C@H]2C1	3	2	x	x	x
Cc1cccc(Nc2nnc(SCC(=O)Nc3cccc(S(=O)(=O)N4CCCCC4)c3)s2)c1	x	-51	5	60*	12
CCOc1ccc(/C=C2\SC(=S)N(CCC(=O)O)C2=O)cc1	73*	-37	47*	86*	58*
COc1ccc(Nc2nccc(-c3cccc(N)c3)n2)cc1	-59	26	-57	76*	28
CC(=O)N1[C@@H]2c3ccc(-c4ccccc4)c(=O)n3C[C@H]1[C@H](CO)[C@H]2C(=O)N1CCN(C)CC1	-8	-13	x	x	x
N#Cc1cccc(-c2ccc(C3[C@@H]4CN(S(=O)(=O)c5ccccc5)C[C@H]3N4)cc2)c1 (stereo partly drawn)	-10	26	x	x	x
Fc1cccc(Cl)c1/C=N/n1c(-c2cccnc2)n[nH]c1=S	-12	2	52*	-15	-7
O=S(=O)(c1ccc(Cl)c(Cl)c1)c1snnc1-c1ccccc1	x	x	21	78*	52*
COc1ccc(Cl)cc1C(=O)O/N=C(\N)c1ccccn1	-57	-58	-56	-12	-29
C[C@H]1CN([C@@H](C)CO)C(=O)Cc2cc(NS(=O)(=O)c3ccc(Cl)cc3)ccc2O[C@H]1CN(C)Cc1ccc(C(F)(F)F)cc1	-11	0	x	x	x
Cc1ccc(Sc2ncccc2[N+](=O)[O-])cc1	2	8	-1	4	2
COc1ccc(S(=O)(=O)N(CCCN2CCCC2=O)Cc2cc3cc(C)c(C)cc3[nH]c2=O)cc1	x	x	-4	94*	14
SMILES	EWS-Fli inh	LGR2 inh	LMP1 NFkB inh	TWEAK Fn14 block	TROY signal inh
COC(=O)c1ccc(-c2nc3cc(Cl)c(N)cc3s2)cc1	x	x	9	87*	71*
Cc1ccsc1C(=O)OCC(=O)N(C)C1CCCCC1	-44	10	-18	63*	32
CN(C)CCCNC(=O)C[C@@H]1C=C[C@H](NS(=O)(=O)c2ccccc2)[C@@H](CO)O1	-2	18	x	x	x
CCN1/C(=C/C=C/c2sc3ccccc3[n+]2CC)Sc2ccccc21	x	x	50*	96*	53*
O=C(Nc1cccnc1)c1cc(-c2ccc(Cl)c(Cl)c2)on1	-83	-28	9	-2	-53
CN(C)C(=O)[C@@H]1[C@@H](CO)[C@@H]2Cn3c(ccc(-c4ccccc4)c3=O)[C@H]1N2C(=O)C1CC1	-5	2	x	x	x
C[C@@H]1CN([C@H](C)CO)C(=O)c2cccc(NS(=O)(=O)c3ccc(Cl)cc3)c2O[C@@H]1CN(C)S(=O)(=O)c1cn(C)cn1	-3	-7	x	x	x
CN(Cc1ccc(Cl)cc1Cl)C(=O)c1cccc(S(=O)(=O)N2CCN(c3ccccc3)CC2)c1	30	-5	6	31	16
CN1CCN(c2nc3c(c(=O)n(C)c(=O)n3C)n2Cc2ccccc2F)CC1	21	-15	2	0	2
COc1ccc2oc(C(=O)Nc3ccccn3)c(C)c2c1	x	-24	-6	52*	8
CCOC(=O)C1=C(N)N(c2ccccc2)C2=C(C(=O)CCC2)C1c1cccnc1 (stereo not drawn)	x	15	-1	52*	14
CS(=O)(=O)N1CC2(C1)[C@H](c1ccccc1)[C@@H](CO)N2Cc1ccc(F)cc1	3	9	x	x	x
CC[C@H](C)[C@H]1O[C@]2(CC[C@@H]1C)C[C@@H]1C[C@@H](CC=C(C)[C@@H](O[C@H]3C[C@H](OC)[C@@H](O[C@H]4C[C@H](OC)[C@@H](O)[C@H](C)O4)[C@H](C)O3)[C@@H](C)C=CC=C3CO[C@@H]4[C@H](O)C(C)=C[C@@H](C(=O)O1)[C@]34O)O2	x	x	1	100*	30
O=C(Nc1nc(-c2ccccc2)cs1)c1ccc2c(=O)n3c(nc2c1)CCCCC3	1	14	32	106*	71*
COc1ccc(C(=O)Cn2c(=N)n(C)c3ccccc32)cc1	-101	x	-38	-56	-45
Nc1ccc(/C=C/C(=O)c2ccco2)cc1	-64	-92	9	-7	-31
CC1CCN(C2=NC(=O)/C(=C/c3cccc(O)c3)S2)CC1	-13	-30	-3	-7	25
O=C(Nc1ccc(F)cc1)c1nn(-c2ccccc2)c(=O)cc1Cl	11	75*	7	55*	19
C[C@@H]1CN([C@@H](C)CO)C(=O)c2cc(C#CCN(C)C)cnc2O[C@H]1CN(C)Cc1ccc(-c2ccccc2)cc1	73*!	-9	x	x	x
Cc1ccc(Cl)cc1N1CCN(C(=O)CN(C2CCCCC2)S(C)(=O)=O)CC1	x	x	3	27	21
COCCNC(=O)C1CCC(CNS(=O)(=O)c2ccccc2)CC1 (stereo not drawn)	10	1	56*	4	-5
C[C@H](CO)N1C[C@H](C)[C@H](CN(C)Cc2ccc(C(=O)Nc3ccccc3N)cc2)Oc2c(NC(=O)C3CC3)cccc2C1=O	26	2	x	x	x
CC(C)OC(=O)c1ccc(NCc2cc(O)ccc2O)cc1	69*	x	-6	101*	16
